Experimental data published in ChEMBL document CHEMBL1961873, “Compounds: GSK PKIS; Assays: Nanosyn kinase panel” (2012).

How the values were obtained:
[1] = molecular target: Platelet-derived growth factor receptor beta (Homo sapiens) (UniProt P09619); conditions: at 1 µM;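 also: each value is a mean percent inhibition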
[2] = molecular target: Tyrosine-protein kinase FRK (Homo sapiens) (UniProt P42685); conditions: at 0.1 µM
[3] = molecular target: Tyrosine-protein kinase FRK (Homo sapiens) (UniProt P42685); conditions: at 1 µM
[4] = molecular target: Protein-tyrosine kinase 2-beta (Homo sapiens) (UniProt Q14289); conditions: at 0.1 µM
[5] = molecular target: Protein-tyrosine kinase 2-beta (Homo sapiens) (UniProt Q14289); conditions: at 1 µM
[6] = molecular target: Proto-oncogene tyrosine-protein kinase receptor Ret (Homo sapiens) (UniProt P07949); conditions: at 0.1 µM
[7] = molecular target: Proto-oncogene tyrosine-protein kinase receptor Ret (Homo sapiens) (UniProt P07949); conditions: at 1 µM
[8] = system: Proto-oncogene tyrosine-protein kinase receptor Ret (Homo sapiens), P07949 [V804L]; conditions: at 0.1 µM
[9] = system: Proto-oncogene tyrosine-protein kinase receptor Ret (Homo sapiens), P07949 [V804L]; conditions: at 1 µM
[10] = system: Proto-oncogene tyrosine-protein kinase receptor Ret (Homo sapiens), P07949 [Y791F]; conditions: at 0.1 µM
[11] = system: Proto-oncogene tyrosine-protein kinase receptor Ret (Homo sapiens), P07949 [Y791F]; conditions: at 1 µM
[12] = molecular target: Macrophage-stimulating protein receptor (Homo sapiens) (UniProt Q04912); conditions: at 0.1 µM
[13] = molecular target: Macrophage-stimulating protein receptor (Homo sapiens) (UniProt Q04912); conditions: at 1 µM
[14] = molecular target: Proto-oncogene tyrosine-protein kinase ROS (Homo sapiens) (UniProt P08922); conditions: at 0.1 µM
[15] = molecular target: Proto-oncogene tyrosine-protein kinase ROS (Homo sapiens) (UniProt P08922); conditions: at 1 µM
[16] = molecular target: Proto-oncogene tyrosine-protein kinase Src (Homo sapiens) (UniProt P12931); conditions: at 0.1 µM
[17] = molecular target: Proto-oncogene tyrosine-protein kinase Src (Homo sapiens) (UniProt P12931); conditions: at 1 µM
[18] = molecular target: Tyrosine-protein kinase Srms (Homo sapiens) (UniProt Q9H3Y6); conditions: at 0.1 µM
[19] = molecular target: Tyrosine-protein kinase Srms (Homo sapiens) (UniProt Q9H3Y6); conditions: at 1 µM
[20] = molecular target: Tyrosine-protein kinase SYK (Homo sapiens) (UniProt P43405); conditions: at 0.1 µM;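 also: reported percentages are mean inhibition values for SYK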

Chain of Platelet-derived growth factor receptor beta (Homo sapiens) (P09619 whole entry): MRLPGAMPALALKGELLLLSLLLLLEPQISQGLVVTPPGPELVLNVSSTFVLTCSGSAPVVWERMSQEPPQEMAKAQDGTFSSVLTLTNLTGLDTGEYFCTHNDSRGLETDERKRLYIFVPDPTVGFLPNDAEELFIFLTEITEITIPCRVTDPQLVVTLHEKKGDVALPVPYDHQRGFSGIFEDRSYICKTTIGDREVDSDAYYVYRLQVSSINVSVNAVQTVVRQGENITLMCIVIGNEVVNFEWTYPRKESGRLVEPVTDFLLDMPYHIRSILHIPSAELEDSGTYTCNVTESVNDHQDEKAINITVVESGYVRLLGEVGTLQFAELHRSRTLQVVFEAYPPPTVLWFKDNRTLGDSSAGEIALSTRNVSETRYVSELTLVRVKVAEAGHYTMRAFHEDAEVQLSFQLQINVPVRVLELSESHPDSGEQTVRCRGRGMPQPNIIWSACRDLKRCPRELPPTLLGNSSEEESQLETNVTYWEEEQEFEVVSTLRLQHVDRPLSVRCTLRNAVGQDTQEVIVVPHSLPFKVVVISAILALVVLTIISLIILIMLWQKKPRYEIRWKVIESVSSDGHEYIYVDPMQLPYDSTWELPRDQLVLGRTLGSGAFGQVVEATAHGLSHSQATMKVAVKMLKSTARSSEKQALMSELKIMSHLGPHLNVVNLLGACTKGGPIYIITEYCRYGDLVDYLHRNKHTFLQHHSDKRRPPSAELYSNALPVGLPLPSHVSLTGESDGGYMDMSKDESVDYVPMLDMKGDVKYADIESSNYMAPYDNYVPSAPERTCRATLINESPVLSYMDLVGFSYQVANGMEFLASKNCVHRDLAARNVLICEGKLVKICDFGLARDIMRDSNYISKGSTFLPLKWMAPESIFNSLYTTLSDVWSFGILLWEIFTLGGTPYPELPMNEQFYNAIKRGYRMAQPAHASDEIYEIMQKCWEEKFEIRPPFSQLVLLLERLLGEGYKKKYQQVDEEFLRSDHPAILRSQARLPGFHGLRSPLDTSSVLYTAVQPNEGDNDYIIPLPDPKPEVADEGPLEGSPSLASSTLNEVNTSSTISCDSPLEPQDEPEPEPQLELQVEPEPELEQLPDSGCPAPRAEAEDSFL
Chain of Tyrosine-protein kinase Srms (Homo sapiens) (Q9H3Y6 whole entry): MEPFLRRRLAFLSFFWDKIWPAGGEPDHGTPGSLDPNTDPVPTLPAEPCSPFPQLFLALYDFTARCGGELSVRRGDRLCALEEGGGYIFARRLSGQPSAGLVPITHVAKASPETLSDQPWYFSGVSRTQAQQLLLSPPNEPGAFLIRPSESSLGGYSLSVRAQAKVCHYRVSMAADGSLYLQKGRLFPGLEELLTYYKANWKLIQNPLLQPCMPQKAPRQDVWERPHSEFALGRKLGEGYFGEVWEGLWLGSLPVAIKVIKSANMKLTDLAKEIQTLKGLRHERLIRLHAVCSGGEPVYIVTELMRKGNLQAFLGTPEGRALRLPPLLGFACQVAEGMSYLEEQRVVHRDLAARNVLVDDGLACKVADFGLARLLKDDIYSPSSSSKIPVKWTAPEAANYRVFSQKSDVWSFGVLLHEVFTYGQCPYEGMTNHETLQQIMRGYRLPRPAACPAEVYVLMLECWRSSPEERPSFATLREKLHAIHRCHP
Chain of Protein-tyrosine kinase 2-beta (Homo sapiens) (Q14289 whole entry, looked up): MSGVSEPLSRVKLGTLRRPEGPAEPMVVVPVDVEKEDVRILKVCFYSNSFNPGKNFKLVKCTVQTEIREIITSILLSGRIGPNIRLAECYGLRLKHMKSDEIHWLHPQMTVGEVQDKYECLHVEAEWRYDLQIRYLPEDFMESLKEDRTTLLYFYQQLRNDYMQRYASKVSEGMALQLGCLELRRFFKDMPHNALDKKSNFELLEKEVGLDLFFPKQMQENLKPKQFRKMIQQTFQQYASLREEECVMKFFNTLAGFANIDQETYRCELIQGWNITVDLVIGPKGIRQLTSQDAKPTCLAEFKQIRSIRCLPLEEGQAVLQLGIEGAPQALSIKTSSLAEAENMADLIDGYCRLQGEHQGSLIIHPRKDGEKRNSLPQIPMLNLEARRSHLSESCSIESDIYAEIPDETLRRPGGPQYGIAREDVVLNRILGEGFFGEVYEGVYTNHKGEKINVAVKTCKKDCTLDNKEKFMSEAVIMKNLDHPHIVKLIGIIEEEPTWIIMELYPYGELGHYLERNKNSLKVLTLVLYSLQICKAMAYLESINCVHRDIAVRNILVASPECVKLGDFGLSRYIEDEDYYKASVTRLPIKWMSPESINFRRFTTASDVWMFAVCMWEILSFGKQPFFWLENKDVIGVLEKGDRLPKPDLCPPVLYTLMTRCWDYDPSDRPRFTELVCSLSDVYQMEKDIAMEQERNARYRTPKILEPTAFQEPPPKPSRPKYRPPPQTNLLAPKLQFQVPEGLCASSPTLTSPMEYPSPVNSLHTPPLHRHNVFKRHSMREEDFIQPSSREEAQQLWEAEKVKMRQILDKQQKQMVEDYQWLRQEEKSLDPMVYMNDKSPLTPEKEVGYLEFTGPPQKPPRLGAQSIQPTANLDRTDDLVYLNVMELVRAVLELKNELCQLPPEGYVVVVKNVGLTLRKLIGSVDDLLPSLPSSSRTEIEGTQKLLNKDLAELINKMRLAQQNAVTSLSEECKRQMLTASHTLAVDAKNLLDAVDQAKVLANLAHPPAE
Chain of Proto-oncogene tyrosine-protein kinase ROS (Homo sapiens) (P08922 whole entry): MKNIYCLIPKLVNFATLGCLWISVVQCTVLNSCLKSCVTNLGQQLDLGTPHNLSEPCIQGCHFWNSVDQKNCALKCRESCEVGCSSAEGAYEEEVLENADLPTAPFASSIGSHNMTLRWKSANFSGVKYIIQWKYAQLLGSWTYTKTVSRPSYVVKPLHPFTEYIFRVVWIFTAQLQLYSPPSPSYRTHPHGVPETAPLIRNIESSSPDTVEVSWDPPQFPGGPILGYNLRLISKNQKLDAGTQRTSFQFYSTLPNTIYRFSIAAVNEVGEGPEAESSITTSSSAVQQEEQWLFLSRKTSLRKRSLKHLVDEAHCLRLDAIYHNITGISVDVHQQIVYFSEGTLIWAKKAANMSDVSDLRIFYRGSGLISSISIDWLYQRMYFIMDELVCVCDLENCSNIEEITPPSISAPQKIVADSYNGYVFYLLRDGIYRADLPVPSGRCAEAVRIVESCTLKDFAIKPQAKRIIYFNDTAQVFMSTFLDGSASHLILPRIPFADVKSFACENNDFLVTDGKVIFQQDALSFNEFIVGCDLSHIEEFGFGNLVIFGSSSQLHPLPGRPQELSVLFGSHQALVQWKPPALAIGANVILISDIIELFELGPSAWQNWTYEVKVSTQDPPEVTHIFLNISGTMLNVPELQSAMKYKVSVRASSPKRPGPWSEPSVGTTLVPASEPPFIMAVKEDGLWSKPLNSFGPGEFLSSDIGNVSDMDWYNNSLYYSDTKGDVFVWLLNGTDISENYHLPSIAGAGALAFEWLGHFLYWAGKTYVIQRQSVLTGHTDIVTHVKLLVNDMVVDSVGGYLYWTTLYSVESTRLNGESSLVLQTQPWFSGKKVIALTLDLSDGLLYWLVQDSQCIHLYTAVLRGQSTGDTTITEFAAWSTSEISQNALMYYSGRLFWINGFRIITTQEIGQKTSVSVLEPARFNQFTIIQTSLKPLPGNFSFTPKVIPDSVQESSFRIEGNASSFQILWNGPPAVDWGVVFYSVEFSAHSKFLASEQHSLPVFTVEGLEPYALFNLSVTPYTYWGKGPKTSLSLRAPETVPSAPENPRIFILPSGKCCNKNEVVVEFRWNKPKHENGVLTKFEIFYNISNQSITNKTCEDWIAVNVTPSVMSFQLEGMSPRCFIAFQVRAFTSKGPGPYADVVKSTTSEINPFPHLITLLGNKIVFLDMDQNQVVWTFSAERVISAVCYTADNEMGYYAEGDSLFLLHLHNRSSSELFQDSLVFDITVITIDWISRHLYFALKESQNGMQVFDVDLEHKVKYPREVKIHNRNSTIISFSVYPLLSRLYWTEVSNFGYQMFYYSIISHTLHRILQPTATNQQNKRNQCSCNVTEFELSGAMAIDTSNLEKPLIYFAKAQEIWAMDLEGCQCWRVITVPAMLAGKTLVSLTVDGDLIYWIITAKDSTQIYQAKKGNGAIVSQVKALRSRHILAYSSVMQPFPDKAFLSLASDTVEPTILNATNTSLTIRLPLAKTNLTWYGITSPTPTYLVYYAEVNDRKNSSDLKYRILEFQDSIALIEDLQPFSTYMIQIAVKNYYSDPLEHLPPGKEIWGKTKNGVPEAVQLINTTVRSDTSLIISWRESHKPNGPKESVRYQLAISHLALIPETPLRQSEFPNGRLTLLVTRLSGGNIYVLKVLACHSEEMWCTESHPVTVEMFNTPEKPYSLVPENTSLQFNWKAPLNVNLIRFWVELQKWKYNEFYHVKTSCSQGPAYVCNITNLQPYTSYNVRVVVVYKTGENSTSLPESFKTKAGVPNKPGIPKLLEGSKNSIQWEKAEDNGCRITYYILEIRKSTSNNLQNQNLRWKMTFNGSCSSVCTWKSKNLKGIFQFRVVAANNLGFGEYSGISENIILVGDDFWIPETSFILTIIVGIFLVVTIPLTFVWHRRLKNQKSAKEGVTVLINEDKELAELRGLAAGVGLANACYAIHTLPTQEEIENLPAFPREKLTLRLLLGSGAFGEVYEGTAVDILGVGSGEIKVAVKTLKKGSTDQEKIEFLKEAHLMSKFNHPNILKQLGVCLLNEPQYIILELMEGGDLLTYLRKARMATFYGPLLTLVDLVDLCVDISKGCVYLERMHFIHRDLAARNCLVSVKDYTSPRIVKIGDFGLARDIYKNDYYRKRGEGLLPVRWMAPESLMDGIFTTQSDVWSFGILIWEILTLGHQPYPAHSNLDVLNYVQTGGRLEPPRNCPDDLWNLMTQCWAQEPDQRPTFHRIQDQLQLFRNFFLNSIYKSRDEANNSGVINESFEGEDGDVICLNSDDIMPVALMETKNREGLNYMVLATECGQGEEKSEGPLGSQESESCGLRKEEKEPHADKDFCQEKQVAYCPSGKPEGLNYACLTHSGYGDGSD

SMILES | inhibition [1] [%] | inhibition [2] [%] | inhibition [3] [%] | inhibition [4] [%] | inhibition [5] [%] | inhibition [6] [%] | inhibition [7] [%] | inhibition [8] [%] | inhibition [9] [%] | inhibition [10] [%] | inhibition [11] [%] | inhibition [12] [%] | inhibition [13] [%] | inhibition [14] [%] | inhibition [15] [%] | inhibition [16] [%] | inhibition [17] [%] | inhibition [18] [%] | inhibition [19] [%] | inhibition [20] [%]
NS(=O)(=O)c1ccc(N/N=C2\C(=O)Nc3ccc(C(=O)NCCCn4ccnc4)cc32)cc1 | 68.9 | 2.01 | 2.76 | 14.3 | 20.9 | 12.5 | 51.9 | 38.7 | 76.2 | 14.2 | 59.8 | -0.93 | 7.24 | 9.73 | 13.2 | 9.31 | 27.1 | -1.71 | 1.02 | -1.95
COc1ccc2cc(-c3c(-c4ccncc4)nc(-c4ccc(S(C)(=O)=O)cc4C)n3C)ccc2c1 | 13.2 | 3.55 | 2.3 | 12.8 | 12.4 | 4.93 | 22.2 | 2.68 | 4.41 | 3.67 | 26.6 | 0.23 | -0.19 | 6.07 | 8.9 | 3.38 | 11.2 | 1.11 | 5.61 | 0.01
CS(=O)(=O)CCNCc1cc(-c2cc3c(Nc4ccc(OCc5cccc(F)c5)c(Cl)c4)ncnc3s2)cs1 | 11.2 | 4.58 | 3.68 | 4.47 | 4.63 | 7.3 | 7.36 | 4.33 | 7.85 | 8.47 | 9.4 | 2.33 | 4 | 6.34 | 10 | 10.7 | 14.7 | -2.71 | -1.03 | -1.05
CCS(=O)(=O)c1ccc(OC)c(Nc2ncc(-c3ccccc3Cl)o2)c1 | 28 | 0.68 | 4.99 | 6.54 | 45.2 | 4 | 8.62 | 3.06 | 21.2 | 2.23 | 9.6 | -3.54 | 8.49 | -1.24 | 4.38 | 4.44 | 23.4 | 2.76 | 3.31 | -0.36
COc1cc2ncn(-c3cc(OCc4ccccc4C(F)(F)F)c(C(C)=O)s3)c2cc1OC | 21.5 | 0.97 | 2.94 | – | – | 4.62 | 5.58 | 5.33 | 9.72 | 7.72 | 12.8 | 2.88 | 20 | 0.39 | 7.62 | 6.86 | 6.06 | -2.02 | 0.82 | 0.3
N#Cc1ccc(Oc2nccc(-c3c(-c4ccc(F)cc4)ncn3C3CCNCC3)n2)cc1 | 5.37 | 2.75 | 4.03 | 6.64 | 13.4 | 6.33 | 4.32 | 3.48 | 4.02 | 6.66 | 9.04 | 5.63 | 4.9 | 5 | 7.93 | 7.01 | 6.12 | -3.21 | -3.22 | -0.77
COc1cc(Nc2ncc(-c3ccccc3)o2)cc(OC)c1OC | 74.2 | 0.5 | 4.26 | -6.53 | 5.39 | 2.33 | 15.5 | 1 | 16.2 | 0.66 | 16.2 | -0.55 | 3.47 | 2.53 | 15.8 | 19.7 | 72.4 | -1.26 | 3.83 | -0.67
Fc1ccc(-c2c(-c3ccncc3)nc3n2CCS3)cc1 | 5.75 | 1.6 | 2.05 | 10.7 | 4.18 | 1.13 | 7.86 | 3.1 | 6.64 | 3.14 | 7.69 | 7.82 | 5.85 | 2.1 | 8.26 | -3.16 | 9.68 | – | 0.79 | 0.99
O=C(Nc1n[nH]c2nc(-c3ccco3)ccc12)C1CC1 | 5.96 | 0.93 | 1.05 | 1.43 | 0.04 | 8.2 | 9.6 | 4.51 | 8.22 | 4.94 | 8.66 | -0.93 | 4.1 | 3 | 3.03 | -4.02 | 4.81 | 1.77 | 1.57 | -0.47
NC(=O)c1cc(-c2ccc(F)cc2)cc(-c2ccncc2)c1N | 5.05 | 1.66 | 1.82 | – | – | 6.04 | 1.69 | 2.31 | 2.03 | 4.64 | 8.5 | 3.91 | 2.73 | 3.93 | 6.41 | -1.61 | 10.9 | -0.29 | -1.13 | -2.32
CCc1ccc(Oc2nccc(-c3c(-c4ccc(F)cc4)ncn3C3CCNCC3)n2)cc1 | 13.8 | 0.83 | -0.45 | -1.83 | 2.07 | 3.04 | 7.38 | 3.58 | 4.57 | 4 | 8.79 | 3.67 | 2.97 | 6.34 | 6.93 | 10.2 | 10 | -0.71 | -0.39 | 0.89
CCC(=O)Nc1ccc(C)c(-c2ccc(C(=O)NCC3CC3)cc2)c1 | 0.71 | 2.5 | 2.55 | 11.8 | 6.44 | 7.45 | 6.85 | 1.64 | 2.22 | 4.76 | 6.48 | 9.18 | 7.8 | – | 3.11 | 6.28 | 6.57 | -0.92 | -1.83 | 3.61
CN(c1ccc(NC(=O)Nc2c(Cl)cccc2Cl)cc1)c1ccnc(Nc2cccc(CS(C)(=O)=O)c2)n1 | 77.7 | 3.86 | 14.5 | 55.1 | 29.7 | 23.8 | 48.6 | 13.2 | 41 | 24.4 | 64.8 | 68.8 | 82.1 | 14.8 | 33.5 | 40.7 | 65.4 | 2.98 | 3.99 | 2.77
O=C1Nc2ccccc2/C1=C/Nc1ccc(-n2cncn2)cc1 | 33.4 | 2.78 | 3.04 | 11.7 | 24.7 | 15.4 | 48.6 | 20.2 | 67.3 | 12.9 | 53.2 | 7.27 | 6.25 | 6.51 | 8.39 | 9.95 | 19.2 | 0.3 | -0.18 | -1.28
O=C(Nc1n[nH]c2nc(-c3ccc(O)cc3)c(Br)cc12)C1CC1 | 41.3 | 14.7 | 2.41 | 9.91 | 18.5 | 11.8 | 28.1 | 5.98 | 21 | 12.1 | 36.3 | 2.95 | 6.19 | 5.89 | 11.1 | -2.92 | 20.3 | 2.23 | 17 | -6.1
